Data as given in PubChem BioAssay (NCI).
Compounds without any hit were thinned out: in the full panel of roughly 83,000, 20% have a hit.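 Cell lines were cultured in 96-well plates, exposed to a single compound concentration, and assessed for percent growth 48 hours later.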 Unmarked numbers belong to inactive results. Active and inactive are the calls of the source. How the source made its calls: active means growth percent below 10; inactive means the rest.

Key:
Assay in all cases: NCI-60 one-dose screen, 48 h (100 = growth as untreated, 0 = no growth, -100 = all killed)
Conditions in all cases: 10 µM unless noted
[1] = tested on: DU-145 prostate
[2] = tested on: K-562 leukemia
[3] = tested on: MALME-3M melanoma
[4] = tested on: MDA-MB-231 breast
[5] = tested on: RXF 393 renal
[6] = tested on: SF-268 CNS
[7] = tested on: SF-295 CNS
[8] = tested on: SF-539 CNS
[9] = tested on: UACC-257 melanoma
[10] = tested on: M14 melanoma
[11] = tested on: HCT-15 colon
[12] = tested on: HT29 colon
[13] = tested on: SNB-75 CNS
[14] = tested on: SNB-19 CNS
[15] = tested on: U251 CNS
[16] = tested on: PC-3 prostate
[17] = tested on: SK-MEL-5 melanoma
[18] = tested on: UACC-62 melanoma
[19] = tested on: LOX IMVI melanoma
[20] = tested on: SK-MEL-28 melanoma

| Structure (SMILES) | growth [1] | growth [2] | growth [3] | growth [4] | growth [5] | growth [6] | growth [7] | growth [8] | growth [9] | growth [10] | growth [11] | growth [12] | growth [13] | growth [14] | growth [15] | growth [16] | growth [17] | growth [18] | growth [19] | growth [20] |
| --- | --- | --- | --- | --- | --- | --- | --- | --- | --- | --- | --- | --- | --- | --- | --- | --- | --- | --- | --- | --- |
| C#C[C@]1(O)CC[C@H]2[C@@H]3CC=C4c5nc(N)sc5CC[C@]4(C)[C@H]3CC[C@@]21C | 71.2% | 29.7% | 42.1% | 45.4% | -22.4% (active) | 62.8% | -43.6% (active) | -32% (active) | 72.8% | 81.1% | 42.4% | 41.6% | -5.36% (active) | 71.6% | 38.1% | 47.5% | 60.4% | 30.3% | 55.4% | 57.1% |
| CCc1ccc(-c2ccc(COc3ccc(CC4SC(=O)NC4=O)cc3)cc2)cc1 (stereo not given) | 88.8% | 34.8% | 67.3% | 77.3% | 102% | 76.7% | 75.8% | 77% | 86.3% | 79.6% | 56.4% | 103% | 76.2% | 87.1% | 72.8% | 65.6% | 39.8% | 60.2% | 63.3% | 85% |
| CCN1CCN(CC(=O)Nc2nc3ccc(NCc4ccc(Cl)cc4)cc3s2)CC1 | 89.6% | 2.71% (active) | 0.984% (active) | 51.9% | 51.2% | 71% | 81.6% | 64.3% | 7.11% (active) | -76.6% (active) | 0.991% (active) | 19.6% | 103% | 79.6% | 58.2% | 52.7% | -37.9% (active) | -12% (active) | 16.9% | 24.7% |
| CC(C)OC(=O)Nc1cc(F)c(F)cc1F | 110% | 111% | 89.9% | 103% | 104% | 101% | 102% | 96.2% | 94.8% | 93.7% | 98.1% | 99.3% | 96.3% | 102% | 99.3% | 99.8% | 102% | 96.6% | 109% | 96% |
| CC(C)OC(=O)Nc1cc(F)ccc1F | 110% | 97.4% | 92.7% | 97% | 106% | 103% | 97.5% | 92.1% | 96.9% | 96.6% | 105% | 98.3% | 95.3% | 96.2% | 100% | 99.7% | 101% | 94.1% | 106% | 102% |
| CCOC(=O)Nc1ccc2c(c1)/C(=N\NC(=S)NC)c1ccccc1-2 | 88.9% | 77.2% | 115% | 65% | 7.59% (active) | 101% | 46.8% | 71.4% | 107% | 78.2% | 66.7% | 88% | 96.2% | 71.8% | 62% | 81.8% | 73.5% | 71.9% | 67.1% | 82.7% |
| COc1ccc2[nH]c(C(=O)N3CCN(C(=O)OCc4ccc5c(Br)cc(Br)c(O)c5n4)CC3)cc2c1 | -97.8% (active) | 2.19% (active) | -95.3% (active) | -84.6% (active) | -87.9% (active) | -80.2% (active) | -87.8% (active) | -99.8% (active) | -59.1% (active) | -77.9% (active) | -72.2% (active) | -68.5% (active) | -98.5% (active) | -93.1% (active) | -95.7% (active) | -87.9% (active) | -99% (active) | -95.5% (active) | -91.2% (active) | -98.1% (active) |
| C#CCC(C(=O)OCC)C(=O)OCC | 101% | 102% | 110% | 101% | 128% | 104% | 103% | 101% | 108% | 105% | 106% | 103% | 90.5% | 102% | 104% | 99.8% | 105% | 101% | 99.2% | 109% |
| CCCCCCCCCN(CCCCCCCCC)C(C)C(=O)c1ccc2cc(Br)c3ccccc3c2c1 (stereo not given) | 88.6% | 39.2% | 118% | 68.9% | 99.4% | 87.1% | 100% | 81.2% | 98.7% | 55.7% | 47.1% | 30.1% | 84.5% | 92% | 70.9% | 75.2% | 88.5% | 92.8% | 63.9% | 109% |
| O=C1C(Cl)=C(Nc2ccc3cn[nH]c3c2)C(=O)c2ccccc21 | -100% (active) | -50% (active) | -88.7% (active) | -50.3% (active) | -95.9% (active) | -98.7% (active) | 5.88% (active) | 10.5% | 19.3% | -83.8% (active) | -84.1% (active) | -66.9% (active) | -84.5% (active) | 76.5% | -93.2% (active) | -42% (active) | -99.5% (active) | -97.9% (active) | -87.5% (active) | -97.7% (active) |
| COc1ccc2c(c1)c(-c1noc(-c3cn(C)c4ncc(F)cc34)n1)cn2C | 82.4% | 84.7% | 77.5% | 62.2% | 73.7% | 79.7% | 62.6% | 84.6% | 94.4% | 91.9% | 84.7% | 78.2% | 94.9% | 76.2% | 76.6% | 91.7% | 74.8% | 83.9% | 52.4% | 91.3% |
| O=C(Nc1ccc(Oc2ccc(F)cc2)c(Cl)c1)c1cccnn1 | 76.7% | 55.5% | 105% | 88.1% | 82.6% | 80.4% | 73.4% | 85.5% | 64.3% | 114% | 77.6% | 76.7% | 87.8% | 66.2% | 62.9% | 64.4% | 30.7% | 62.5% | 72.8% | 90.9% |
| CCc1cccc(Cl)c1 | 111% | 114% | 120% | 112% | 114% | 106% | 110% | 104% | 94% | 101% | 105% | 92.8% | 91% | 104% | 105% | 88.2% | 103% | 101% | 103% | 106% |
| CC1(C)C(=O)/C(=C\c2cccnc2)C[C@]2(C)[C@H]3CC[C@@H]4[C@H]5[C@H](C(=O)/C=C/c6cccnc6)CC[C@]5(C(=O)O)CC[C@@]4(C)[C@]3(C)CC[C@@H]12 | -80.6% [100 µM] (active) | 6.57% [100 µM] (active) | -73.8% [100 µM] (active) | -34.6% [100 µM] (active) | -61.9% [100 µM] (active) | -34.9% [100 µM] (active) | -75.8% [100 µM] (active) | -56.9% [100 µM] (active) | -52% [100 µM] (active) | -38.4% [100 µM] (active) | -74.6% [100 µM] (active) | -72% [100 µM] (active) | -96.5% [100 µM] (active) | -83.3% [100 µM] (active) | -82.3% [100 µM] (active) | -38.4% [100 µM] (active) | -73.5% [100 µM] (active) | -89.8% [100 µM] (active) | -68.9% [100 µM] (active) | -71.7% [100 µM] (active) |
